FUS yeast rescue: rescues growth of FUS-expressing yeast. Potency, µM (series often up to 76.6 µM), most hits filed as activators. S. cerevisiae FUS-expressing, growth rescue, OD600, 24 h. 390,000 compounds, 0.24% hits; also: nearly all actives have a fitted effect of over 55% in size
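Restored growth of FUS-toxic S. cerevisiae, read as 600 nm absorbance after 24 h at 30C in galactose medium (starting OD 0.005). Controls CP55940 and DMSO.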
TDP-43 yeast inh: TDP-43 toxicity inhibition in yeast | TDP-43 expressing yeast growth rescue, BacTiter-Glo, 24 h | Potency, µM (titrated, usually from 46.1 µM), hits mostly activators | 410,000 compounds, 1.8% hits; also: nearly all actives have a fitted effect of over 50% in size
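Galactose-induced TDP-43 yeast, OD600=0.02, compound pinned; 24 hr, 30 deg C; BacTiter-Glo luminescence for growth. Inhibitors of TDP-43 toxicity read as activators.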
aSyn rescue: alpha-synuclein toxicity inhibition in yeast; Yeast expressing alpha-synuclein, growth rescue, BacTiter-Glo, 24 h; AID 652106; 370,000 compounds, 0.14% hits; Potency, µM (titrated, usually from 46.1 µM), actives largely listed as activators; also: nearly all actives have a fitted effect of over 65% in size
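Screening used galactose-induced yeast with toxic alpha-synuclein levels, exposed to compound for 24 hr at 30 deg C. Cell growth, read with BacTiter-Glo luminescence, gave the measured signal.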
Abeta yeast res: compounds reversing amyloid beta toxicity in yeast | 410,000 compounds, 0.063% hits | Potency, µM (doses to about 46.1 µM), most hits filed as activators | yeast expressing A-beta42, growth rescue, OD600, 48 h; response scale: 0% DMSO, 100% iron-clioquinol control | AID 1347071; also: nearly all actives have a fitted effect of over 55% in size
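Growth rescue measured by 600 nm absorbance after 48 h yeast culture at 30 C with compound. Values normalized between DMSO and an equimolar ferric chloride plus clioquinol control.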
Mito fusion act: blocks mitochondrial division or promotes mitochondrial fusion. S. cerevisiae fusion-defective mutant growth rescue, CellTiterGlo 48 h. 320,000 compounds, 0.23% hits. Potency, µM (top dose mostly 46.1 µM), hits mostly activators. AID 485298; also: nearly all actives have a fitted effect of over 45% in size
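Luminescent cell viability in 1536-well qHTS format served as the measure of rescued growth in ts fusion-mutant S. cerevisiae cultured on non-fermentable YPEG for 48 hours at 37C.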
Of the large screens only hits and unclear results are named; the others gave an inactive call; ! = not active in a repeat. Only some compounds are listed: those with a hit (about 2.2% of all), similar ones and a draw of the others. Calls follow the shape of the dose curve; as a rule, active = well fitted curve in the direction sought with a large enough effect; inconclusive = small, poorly fitted or top-dose-only effect, or another doubt; inactive = no such curve, though single readings can be large; an effect the other way counts as inactive or inconclusive.

CCC1=Nc2cc(C(=O)N3CCC4(CC3)OCCO4)ccc2Sc2ccc(Br)cc21	Mito fusion act 18µM
Nc1ccc(Br)cc1	none (no result: Mito fusion act)
Cc1cccc(OCCn2c(=O)oc3ccc(C)cc32)c1	TDP-43 yeast inh 14µM
O=c1[nH]c(=O)n(Cc2ccc(F)cc2)c(O)c1C=Nc1ccc(Cl)cc1	none
CCOC(=O)[C@]12Cc3c(cc(OC)c(OC)c3OC)[C@H]1N(C)C(=O)c1cc(OC)ccc12	TDP-43 yeast inh 18µM (no result: Mito fusion act)
Cc1cccc(-n2c(-c3cccs3)nc3ccccc3c2=O)c1	TDP-43 yeast inh 20µM
C[C@]12CC[C@H](O)C[C@@H]1CC[C@@H]1[C@@H]2CC[C@]2(C)[C@@H](C(=O)O)C[C@@H]12	TDP-43 yeast inh inconclusive
O=P(Nc1cccc(F)c1)(Oc1ccccc1F)Oc1ccccc1F	aSyn rescue 18µM, Abeta yeast res inconclusive
CC1CCC(C)(NS(=O)(=O)OCC(Cl)(Cl)Cl)CC1 (configuration not stated)	TDP-43 yeast inh 18µM
Nc1ccc2cc(Br)ccc2c1	TDP-43 yeast inh 35µM
O=C(Oc1ccc([N+](=O)[O-])cc1)N1CCN(/[N+]([O-])=N/Oc2ccc([N+](=O)[O-])cc2[N+](=O)[O-])CC1	none (no result: FUS yeast rescue, TDP-43 yeast inh, Abeta yeast res, Mito fusion act)
Cc1cccc(Cn2cc(C=O)c3ccccc32)c1	TDP-43 yeast inh 14µM
O=Cc1cn(Cc2cccc([N+](=O)[O-])c2)c2ccccc12	none (no result: FUS yeast rescue)
COC(=O)C1=C(c2ccc(OC(F)(F)F)cc2)C[C@@H]2CC[C@H]1N2C(=O)NC1Cc2ccccc2C1	FUS yeast rescue inconclusive, TDP-43 yeast inh 35µM, Mito fusion act inconclusive
CCOC(=O)[C@]12Cc3ccccc3[C@H]1N(C)C(=O)c1cc(OC)ccc12	TDP-43 yeast inh 35µM (no result: Mito fusion act)
Brc1c(Br)c(Br)c2n[nH]nc2c1Br	Mito fusion act 4.6µM (no result: FUS yeast rescue, TDP-43 yeast inh, Abeta yeast res)
C[C@@H]1CCCCO[C@H](CN(C)Cc2ccccc2)[C@@H](C)CN([C@H](C)CO)C(=O)c2cc(NC(=O)c3ccccc3)ccc2O1	TDP-43 yeast inh inconclusive (no result: Mito fusion act)
Cc1cccc(OCCn2cccc2/C=C2/C(=O)NC(=O)N(Cc3ccco3)C2=O)c1	none
CC(C)(C)OC(=O)NCCCCC(N)[P+](=O)O (configuration not stated)	none (no result: TDP-43 yeast inh, aSyn rescue, Abeta yeast res, Mito fusion act)
CC(=O)C1CCC2C3C(N4CC4)CC4=CC(=O)CCC4(C)C3CCC12C (configuration not stated)	none (no result: FUS yeast rescue, Mito fusion act)
COc1ccccc1N1CCN(C(=O)c2cc3c(-c4ccccc4F)nn(C)c3s2)CC1	FUS yeast rescue 18µM, TDP-43 yeast inh 16µM (no result: aSyn rescue, Mito fusion act)
CC(C)(Oc1ccc(Cl)cc1)C(=O)OCC(=O)N1CCN(c2ccccc2)CC1	TDP-43 yeast inh 14µM
O=c1c(-c2ccccc2)c(O)c2ccccc2n1-c1ccccc1	TDP-43 yeast inh 13µM, Mito fusion act inconclusive
C[C@H](CCC(=O)O)[C@H]1CC[C@H]2[C@@H]3CC[C@@H]4C[C@H](O)CC[C@]4(C)[C@H]3CC[C@]12C	aSyn rescue 5µM
CCn1nc(/C=C/c2ccccc2)nc2c(=O)n(C)c(=O)nc1-2	TDP-43 yeast inh 3.2µM
COc1cc(Cn2c(=O)oc3ccc(C)cc32)ccc1OC(C)C	TDP-43 yeast inh 35µM
CC(=O)[C@H]1CC[C@H]2[C@@H]3CCC4=CC(=O)CC[C@]4(C)[C@H]3CC[C@]12C	TDP-43 yeast inh 35µM, Mito fusion act 18µM!
C[C@]12CCC3C(CC[C@H]4C[C@H](O)CC[C@]34C)C1CC[C@@H]2C(=O)CO (some centres not stated)	Mito fusion act 18µM (no result: FUS yeast rescue, TDP-43 yeast inh, Abeta yeast res)
COc1ccc2c(c1)CCC1C2CC[C@@]2(C)C1CC[C@@H]2NCCCCCCN1C(=O)C=CC1=O (some centres not stated)	none (no result: FUS yeast rescue, TDP-43 yeast inh, Abeta yeast res)
CC(=O)[C@H]1CCC2C3CC[C@H]4C[C@H](O)CC[C@]4(C)C3CC[C@@]21C (some centres not stated)	Mito fusion act 5.2µM (no result: FUS yeast rescue, TDP-43 yeast inh, Abeta yeast res)
Cc1ccc(Cn2nnnc2CN2CCC(n3nnc4cc(C)ccc43)CC2)cc1	TDP-43 yeast inh 20µM
C[C@]12CCC3C(CC[C@H]4C[C@@H](O)CC[C@]34C)[C@H]1CC[C@H]2O (some centres not stated)	none (no result: Mito fusion act)
Cc1ccccc1CCC[C@H](CC1CCCCC1)CN(C)C(=O)Oc1ccccc1	none (no result: TDP-43 yeast inh, aSyn rescue, Abeta yeast res, Mito fusion act)
COc1cc2nc(N3CCCN(C)CC3)nc(N(C)C3CCN(C)CC3)c2cc1OC	none (no result: FUS yeast rescue, TDP-43 yeast inh, Abeta yeast res, Mito fusion act)
COc1cc(C(=O)NCCSc2c(-c3ccccc3)[nH]c3ccccc23)cc(OC)c1OC	FUS yeast rescue inconclusive, TDP-43 yeast inh inconclusive (no result: aSyn rescue, Mito fusion act)
O=C(O)C(F)(F)S(=O)(=O)O	Mito fusion act 3.2µM
Cc1ccccc1-n1c(/C=C/c2ccccc2F)nc2ccccc2c1=O	none (no result: aSyn rescue, Mito fusion act)
O=C(Nc1cccc(C(F)(F)F)c1)C1CCCN1S(=O)(=O)c1cccc2nsnc12 (configuration not stated)	TDP-43 yeast inh inconclusive (no result: aSyn rescue, Mito fusion act)
C=CCN1CC[C@]23c4c5ccc(O)c4O[C@@H]2/C(=N/N=C2\CC[C@@]4(O)C6Cc7ccc(O)c8c7[C@@]4(CCN6CC=C)[C@@H]2O8)CC[C@@]3(O)C1C5	Mito fusion act inconclusive (no result: FUS yeast rescue, TDP-43 yeast inh, Abeta yeast res)
CC(C)(O)[C@@H]1C2OC(=O)[C@@H]1[C@]1(O)C[C@H]3O[C@]34C(=O)O[C@H]2[C@]14C (tested in a mixture with another compound)	none (no result: FUS yeast rescue, TDP-43 yeast inh, Abeta yeast res)
CCOc1ccc(-c2nc(CSCC(=O)NCCc3ccc(OCC)c(OCC)c3)c(C)o2)cc1	TDP-43 yeast inh inconclusive (no result: aSyn rescue, Mito fusion act)
Cc1ccccc1-c1ccc2n1Cc1cnnn1-c1ccccc1-2	TDP-43 yeast inh 13µM (no result: Mito fusion act)
O=C(COc1ccc(Cl)cc1)N1CCN(Cc2ccccc2)CC1	none
O=[N+]([O-])c1cccc(NP(=O)(Oc2ccccc2)Oc2ccccc2)c1	TDP-43 yeast inh 22µM, aSyn rescue inconclusive
Nc1cccc(N=Cc2c(O)n(Cc3ccc(F)cc3)c(=O)[nH]c2=O)c1	FUS yeast rescue 11µM
Cc1ccc(Cn2nnnc2CN2CCC(n3nnc4cc(C(F)(F)F)ccc43)CC2)cc1	TDP-43 yeast inh inconclusive
O=C(NCc1ccc2c(c1)CCN2C(=O)c1ccccc1)Nc1cccc(C(F)(F)F)c1	none (no result: aSyn rescue, Mito fusion act)
COc1cccc(CNC(=O)c2cc3c(-c4ccccc4F)nn(C)c3s2)c1	FUS yeast rescue inconclusive, TDP-43 yeast inh inconclusive (no result: aSyn rescue, Mito fusion act)
COc1cccc(N2CCN(C(=O)C3CCCN(S(=O)(=O)c4ccc5c(c4)oc(=O)n5C)C3)CC2)c1 (configuration not stated)	Mito fusion act inconclusive
C[C@H]1CC[C@@]2(C)[C@@H](CC[C@@H]3[C@@H]2CC[C@]2(C)[C@@H](O)CC[C@@H]32)C1	aSyn rescue inconclusive, Mito fusion act 13µM
c1ccc(C(c2ccccc2)c2cccnc2)cc1	FUS yeast rescue inconclusive, aSyn rescue inconclusive (no result: Mito fusion act)

Screens deposited in PubChem BioAssay by National Center for Advancing Translational Sciences (NCATS).
